“And” between values parts separate entries of the source, which are not always exact repeats. Equal entries are not always repeated. About 83,000 compounds went through this panel and 20% of them were active in at least one assay; those are over-represented in the sample as a whole.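 The endpoint reported here, percent growth, reads 100 for growth as untreated, 0 for no net growth and -100 for all cells dead.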 The source made the active and inactive calls. Rule for the calls: active = growth percent below 10; inactive = the rest.

The subject of this experiment is SN12C renal. The experiment is described as follows: NCI-60 one-dose screen, 48 h (100 = growth as untreated, 0 = no growth, -100 = all killed). The settings on record: 10 µM unless noted.
In the case of `CN1CCN(c2ccc(Nc3nc(NCCNS(=O)(=O)c4ccc(Cl)cc4)c4sccc4n3)cc2)CC1`, the growth was 97.7% (inactive). As to `COc1cc(-c2nc(-c3ccccc3)[nH]c2-c2ccnc(NCCCNS(=O)(=O)c3ccc(C(F)(F)F)cc3)n2)ccc1Cl`, the growth was 49.4% (inactive) and 49.5% (inactive). The figure for `CC1(C)CC[C@]23CC[C@]4(C)[C@H](CC[C@@H]5[C@@]6(C)CC[C@H](N)C(C)(C)[C@@H]6CC[C@]54C)[C@H]2[C@H]1OC3` is 79.1% (inactive). As for `Clc1ccc2[nH]cc(-c3nn4cc(-c5cccnc5)nc4s3)c2c1`, the figure is 96.6% (inactive). The figure for `NS(=O)(=O)c1ccc(Nc2nc(N/N=C/c3ccc4c(c3)OCO4)nc(Nc3ccccc3)n2)cc1` is 54.3% (inactive); for `Brc1cc(-c2cc(-c3ccc4c(c3)OCCO4)[nH]n2)cs1` it is 65% (inactive).

On to `CC1=C(C)C(=O)C(Nc2ccc(C)c(C)c2)=C(Br)C1=O`, for which the growth was 98.7% (inactive). On to `COC(=O)N1CCN(CCNCc2ccc(NC(=O)c3ccc(C)c(C#Cc4cnc5cccnn45)c3)cc2C(F)(F)F)CC1`, for which the growth was 39.8% (inactive). As for `O=C(CCCCCCN1CC(=O)N2[C@@H](c3cccs3)c3[nH]c4ccccc4c3C[C@H]2C1=O)NO`, the figure is 93.8% (inactive); as for `C=C(C)[C@@H]1CC[C@]2(C(=O)N3CCN(C)CC3)CC[C@]3(C)[C@H](CC[C@@H]4[C@@]5(C)CC[C@H](OP(=O)(OCC)OCC)C(C)(C)[C@@H]5CC[C@]43C)[C@@H]12`, 84.7% (inactive); as for `CC(=O)N(O)CCCCCNC(=O)CCC(=O)N(O)CCCCCNC(=O)CCC(=O)N(O)CCCCCN(CCCCCCCCCC[P+](c1ccccc1)(c1ccccc1)c1ccccc1)CCCCCCCCCC[P+](c1ccccc1)(c1ccccc1)c1ccccc1`, 1.45% (active). As for `Cc1[nH]c(C(=O)Nc2ccccc2OCc2cccc(C(=O)NCCN)c2)cc1Cl`, the figure is 93.9% (inactive); as for `CCOC(=O)Nc1ccc2c(ccn2C(=O)c2cccc(F)c2)c1`, 48.7% (inactive); as for `O=C(Nc1ccc(N=Cc2c(O)[nH]c3ccccc23)cc1)Nc1ccc(S(=O)(=O)Nc2ncccn2)cc1`, 98.8% (inactive). As for `Fc1cccc(Cl)c1/C=N/Nc1nc(N/N=C/c2c(F)cccc2Cl)nc(N2CCCCC2)n1`, the growth is 23.2% (inactive).

Take `CCc1nnc(NC(=O)c2cc(-c3ccc(Cl)cc3Cl)oc2C)s1`: the growth is 83.7% (inactive). The figure for `C/C(=N\NC(=O)Nc1ccccc1)c1nnn(-c2ccc([N+](=O)[O-])cc2)c1C` is 110% (inactive); for `C#C[C@]1(O)CC[C@H]2[C@@H]3CC=C4c5sc(Nc6cc(Cl)ccc6OC)nc5CC[C@]4(C)[C@H]3CC[C@@]21C` it is 53.7% (inactive). As for `O=C(O)CC1CCN(c2ccc3nnc(Cl)n3n2)CC1`, the growth is 98.4% (inactive).

Consider `Cc1cc2nc(C(Cl)Cl)nc(-c3ccc(S(=O)(=O)N(C)C)cc3)n2n1`, for which the growth is 55% (inactive). The figure for `CCOC(=O)c1ccccc1NC1=C(Cl)C(=O)c2nc(C)ccc2C1=O` is 88.2% (inactive); for `Cc1ccc([C@H]2c3[nH]c4ccccc4c3C[C@H]3C(=O)N(CCCCCCC(=O)NO)CC(=O)N23)s1` it is 85.1% (inactive); for `NC1CC2(CCN(c3cnc(C(=O)Nc4cc(F)cc5cccnc45)cn3)CC2)C1` it is 72.5% (inactive). As for `O=C(CSc1nc2ccccc2c(=O)n1-c1ccc(Cl)cc1)N/N=C/c1ccc(Oc2ccc(Cl)cc2)cc1`, the figure is 45.3% (inactive); as for `CCCCSC1=C(Cl)CN(c2ccc(Cl)cc2)C1=O`, 104% (inactive).

Turning to `CC(=O)/C(N=Nc1ccc2oc(=O)ccc2c1)=C(\C)O`, the growth was 35.6% (inactive). Regarding `CCOC(=O)c1c(NC(=O)c2ccc(C(F)(F)F)cc2)sc2c3c(ccc12)OCN(C)C3`, the growth was 48.1% (inactive).

The values are drawn from PubChem BioAssay (NCI).
